HIF-2a inh = inhibitors of HIF-2a | hit rate 0.72% among 360,000 | inhibition, % at 18.8 µM | 786-0 RCC cells HIF-2a reporter, luciferase luminescence, overnight;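 active = inhibition of the luminescence signal of 40% or more relative to plate controls, in a single-dose primary screen at 18.75 µM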
CF NFkB block = blocks PAF-induced NF-kB reporter in cystic fibrosis cells; inhibition, % at 5 µM; hit rate 0.86% among 360,000; KKLEB NF-kB-GFP reporter, GFP fluorescence overnight;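 active = at least 50% inhibition at 5 µM, scaled per plate between neutral and stimulator controls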;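 note: PAF is a Pseudomonas aeruginosa culture filtrate used as stimulus; plate controls were PAF-stimulated DMSO wells for no effect and unstimulated DMSO wells for full effect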
iPSC survival up = increases survival of single human iPS cells; survival enhancement, % at 20 µM; hit rate 0.044% among 360,000; hiPSC single-cell survival, ATPlite luminescence; 100% = ROCK inhibitor wells, 0% = DMSO; in the data active = survival enhancement above about 18%;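 note: cells exposed to compounds for 16 hours before the ATP read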
KKLEB cytotox = counter-screen for CF NF-kB inhibitors: cytotoxicity | KKLEB CF airway cells viability, ATPlite luminescence, overnight; hits give low values; cells stimulated with P. aeruginosa culture filtrate | activity change (cytotoxicity), % at 5 µM | hit rate 0.36% among 360,000 | AID 602141;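 active = corrected activity change at or below -50% at 5 µM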
TWEAK-Fn14 inh = inhibitors of TWEAK-Fn14 interaction signaling; hit rate 2% among 360,000; inhibition, % at 10 µM; TWEAK-stimulated Fn14 reporter cells, luciferase luminescence, 8 h; AID 1159606; in the data active = inhibition above about 50%
LGR2 inh = Drosophila LGR2 receptor signaling inhibition; HEK293 LGR2, CRE-luciferase, bursicon-stimulated, 4 h; AID 720647; inhibition, % at 9.99 µM; hit rate 0.35% among 380,000;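 active = drop in luminescence signal, shown as inhibition above about 50% in the replicate tests, limit read from the data, passing the limit was not always enough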;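 note: agonist challenge used bursicon conditioned medium at about half maximal strength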
* hit, by the source's call; nt = not tested or not shown. Most compounds without a hit are left out; they make up all but 2.3% or so of the library.

SMILES	HIF-2a inh	CF NFkB block	iPSC survival up	KKLEB cytotox	TWEAK-Fn14 inh	LGR2 inh
C=CCNC(=O)c1oc2ccc(S(=O)(=O)N3CCC4(CC3)OCCO4)cc2c1C	4.8	-19.2	-0.3	-7.6	-7.8	-22.0
Cn1c(-c2nonc2N)nc2ccccc21	-21.1	-18.5	-0.2	5.5	-3.9	-6.4
COc1ccc(C(=O)Nn2c(SCC(=O)c3ccccc3)nc3ccccc3c2=O)cc1	15.7	-22.8	-1.4	-3.7	91.8*	nt
CCOc1ccc(C(=O)O/N=C(\N)c2ccccn2)cc1	68.2*	12.6	-0.8	-28.1	103.4*	102.5*
CCCc1cn(CC[C@@H]2CC[C@@H](NC(=O)Nc3ccc4c(c3)OCO4)[C@@H](CO)O2)nn1	nt	nt	nt	nt	nt	-4.1
C[C@@H]1CCCCO[C@@H](CN(C)C(=O)Nc2ccc(F)cc2)[C@@H](C)CN([C@@H](C)CO)C(=O)c2cc(NC(=O)Cc3ccccc3)ccc2O1	nt	nt	nt	nt	nt	13.5
CCN1C(=O)C(C(=O)Nc2ccc(OC)cc2)C2CC1(C)Oc1ccccc12 (stereo not drawn)	-62.8	-9.1	-1.3	7.7	77.8*	nt
O=C(Nc1cccc(S(=O)(=O)N2CCOCC2)c1)c1ccc2c(=O)n3c(nc2c1)CCCCC3	10.5	-13.4	-0.5	-6.0	31.3	27.8
CCc1nnc(NC(=O)CSc2nnc(-c3ccc(S(=O)(=O)N(CC)CC)cc3)n2CC)s1	11.9	5.3	0.5	-8.3	82.8*	-2.5
COc1ccc(S(=O)(=O)N2CCC(C)CC2)cc1OC	16.3	3.3	-0.2	1.6	1.0	2.5
Cc1cccc(NC(=O)c2cc3ccccc3c(=O)o2)n1	-236.8	-27.9	-0.9	-7.7	50.7*	-27.6
Cc1ccc(-c2nsc3c(N4CCC(C(N)=O)CC4)ncnc23)cc1	-132.7	-8.8	-1.2	-19.4	59.5*	nt
COc1ccc(-c2cn3cc(C)ccc3n2)cc1F	-16.0	-11.2	-2.1	-27.2	76.5*	90.2*
S=C(NCCc1ccccc1)Nc1cccc2cnccc12	-29.8	3.9	-0.4	5.5	40.4	-1.9
CC(=O)c1ccc(NC(=S)Nc2cccc3cnccc23)cc1	-20.5	18.1	4.2	5.9	59.5*	12.5
O=c1c2ccccc2cnn1-c1ccc2ccccc2c1	-163.3	-9.9	-1.9	-3.7	55.0*	35.7
COc1ccccc1-c1cc(C(F)(F)F)nc(S(=O)(=O)CCCC(=O)NC(C)C)n1	89.7*	88.2*	-6.2	-93.9*	38.7	nt
C=CCC[C@@H](Cc1ccc(F)cc1)C(=O)OC[C@H](Cc1c[nH]c2ccccc12)NC(=O)[C@H](CC=C)CC(=O)N(CCO)Cc1ccccc1	-21.0	2.1	-1.8	2.3	59.7*	35.3
CCOC(=O)C1=C(C)NC(=O)CC1c1cc(OC)c(OC)cc1Br (stereo not drawn)	20.7	23.6	0.4	-0.8	0.4	-19.4
O=c1oc(Nc2ccc(F)cc2)nc2ccccc12	-135.3	-2.8	-0.6	-15.0	57.9*	24.0
O=C(Nc1ccc(OC(F)F)cc1)Nc1cccc(C(F)(F)F)c1	-19.2	63.1*	-2.1	-52.3*	58.6*	nt
CC(C)C(NC(=O)C1CCCCC1)C(=O)Nc1ccc2c(c1)OCCO2 (stereo not drawn)	-70.4	-0.5	-3.0	3.6	63.3*	nt
C[C@H](CO)N1C[C@H](C)[C@H](CN(C)C(=O)Nc2ccc(F)cc2)OCCCC[C@H](C)Oc2ccc(NS(=O)(=O)c3ccc(F)cc3)cc2C1=O	nt	nt	nt	nt	nt	9.5
Cc1ccc(S(=O)(=O)Nc2ccc(NC(=O)Nc3cccc(C(F)(F)F)c3)cc2)cc1	7.4	48.6	-1.6	-38.9	85.9*	13.7
CCN(CC)c1ccc2cc(-c3nc4ccccc4[nH]3)c(=O)oc2c1	-148.0	-162.9	-2.0	-89.5*	87.8*	nt
SMILES	HIF-2a inh	CF NFkB block	iPSC survival up	KKLEB cytotox	TWEAK-Fn14 inh	LGR2 inh
COc1ccc2c3c(n(C)c2c1)[C@@H](CO)N(CC1CCOCC1)CC31CCN(C(=O)Nc2ccccc2)CC1	nt	nt	nt	nt	nt	-20.7
O=C(Nc1ccccc1)Nc1cc(OCC(F)(F)F)cc(OCC(F)(F)F)c1	-13.5	45.9	1.2	-50.7*	59.5*	29.8
Brc1ccc2nc(-c3c[nH]c4ccccc34)cn2c1	-340.7	-31.9	-0.8	-2.9	-10.4	-18.3
O=C1C2C3C=CC(C4CC34)C2C(=O)N1/N=C/c1ccc([N+](=O)[O-])o1 (stereo not drawn)	-6.2	3.8	-3.3	-1.8	89.6*	25.9
CC(C)(C)OC(=O)NCc1ccc(NC(=O)c2nc[nH]c2C(=O)NCCCNC(=O)c2[nH]cnc2C(=O)Nc2ccc(CNC(=O)OC(C)(C)C)cc2)cc1	16.0	40.0	0.4	6.9	73.4*	nt
O=C1c2ccccc2NC(c2ccc3c(c2)OCCO3)N1c1ccc2c(c1)OCCO2 (stereo not drawn)	-30.1	-11.3	-3.8	-1.1	59.2*	nt
COC(=O)C1=C(C)N(Cc2cccc(C(F)(F)F)c2)C(=NCc2ccc(C(F)(F)F)cc2)NC1c1ccc(Cl)cc1 (stereo not drawn)	nt	nt	nt	nt	nt	55.1*
CN(C)CCC(=O)N1C/C(=C/c2ccccc2)C(=O)/C(=C\c2ccccc2)C1	92.0*	94.8*	1.2	-70.7*	103.4*	102.4*
CN(C)c1ccc(C(O)Cc2nc3ccccc3n2C)cc1 (stereo not drawn)	-235.0	-2.2	-0.6	-11.8	73.8*	49.5
C[C@@H]1CCCCO[C@@H](CN(C)C(=O)Nc2ccc(F)cc2)[C@@H](C)CN([C@@H](C)CO)C(=O)c2cc(NC(=O)Nc3ccc(F)cc3)ccc2O1	nt	nt	nt	nt	nt	19.4
O=C(C[C@@H]1C[C@H]2c3cc(NC(=O)Cc4ccncc4)ccc3O[C@H]2[C@@H](CO)O1)NCCN1CCCCC1	nt	nt	nt	nt	nt	21.0
O=C1CC(c2ccccc2)CC2=C1C1(CCCC1)N=C(Nc1nc3ccccc3o1)N2 (stereo not drawn)	27.7	10.6	0.1	0.7	-6.2	-5.5
ON=Cc1ccnc2ccccc12	10.6	35.8	-0.7	-13.0	19.8	0.4
Cc1cccc(-c2ccc([C@H]3[C@@H](CO)N4C(=O)CN(C(=O)Cc5ccccn5)C[C@@H]34)cc2)c1	nt	nt	nt	nt	nt	0.3
COc1cccc(C(c2c(NC(=O)c3ccco3)sc(C)c2C)N2CCOCC2)c1 (stereo not drawn)	-21.5	-2.5	-0.3	6.3	81.6*	24.5
CCC(=O)N(C)C[C@@H]1Oc2cc(-c3ccccc3F)ccc2S(=O)(=O)N([C@H](C)CO)C[C@@H]1C	nt	nt	nt	nt	nt	-5.4
COc1ccc(/C=N/NC(=O)Nc2cccc3nsnc23)c(OC)c1	24.5	14.2	1.0	-0.8	10.3	nt
C=CCOC(=O)C1=C(C)N(C)C(=O)NC1c1cc2c(cc1Br)OCO2 (stereo not drawn)	24.2	-4.3	1.6	3.2	89.7*	nt
CN(C)S(=O)(=O)Oc1ccc(C(=O)Nc2cccc(C(F)(F)F)c2)cc1	-62.8	-5.9	-2.8	-3.3	53.7*	-4.5
CCC(=O)N1[C@H](CO)[C@@H]2c3ccccc3N(C(=O)CC(F)(F)F)C[C@@H]21	nt	nt	nt	nt	nt	-9.4
CC(C)C(NC(=O)C1CCCCC1)C(=O)Nc1ccncc1 (stereo not drawn)	23.3	3.8	6.9	-1.5	2.3	nt
Cc1ccc(NC(=O)c2ccc(OC(F)(F)F)cc2)cc1S(=O)(=O)N(C)C	-26.4	-2.1	1.4	6.0	51.7*	-4.1
CN(C)S(=O)(=O)N1CCC(Oc2cccc(C(=O)NC3CCCCC3)c2)CC1	-23.0	0.7	1.5	-11.4	22.5	-2.3

Screens as filed in PubChem BioAssay.
